SENP6 inh – SENP6 protease inhibitors, primary screen, biochemical, luminescence, uHTS; AID 2599, 2010; Recombinant SENP6 catalytic domain, aminoluciferin luminescence; 330,000 compounds, 1.8% hits; inhibition, % at 10 µM;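 active = inhibition above about 50% at the single tested dose, limit read from the data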
EBI2 block – EBI2 receptor antagonists, beta-arrestin recruitment, primary screen, cell-based, luminescence, 7a,25-OHC stimulation, uHTS | 360,000 compounds, 0.81% hits | AID 651636, 2012 | inhibition, % at 5 µM | 7a,25-OHC stimulated | G-protein coupled receptor 183 (Homo sapiens), P32249; in the data active = inhibition above about 38%;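 note: enzyme fragment complementation signal reports receptor beta-arrestin coupling in cells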
Target sequence (P32249 whole entry, looked up, the tested form may be a part): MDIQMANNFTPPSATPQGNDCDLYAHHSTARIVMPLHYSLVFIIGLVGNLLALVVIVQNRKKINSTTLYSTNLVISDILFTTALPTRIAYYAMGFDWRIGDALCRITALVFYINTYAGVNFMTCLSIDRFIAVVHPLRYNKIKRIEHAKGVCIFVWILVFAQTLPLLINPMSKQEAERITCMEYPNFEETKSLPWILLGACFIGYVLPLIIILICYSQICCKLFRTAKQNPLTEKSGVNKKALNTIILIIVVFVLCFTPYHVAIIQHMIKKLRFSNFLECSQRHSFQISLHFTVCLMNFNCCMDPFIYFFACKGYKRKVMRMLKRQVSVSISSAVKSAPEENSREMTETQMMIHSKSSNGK
SENP7 inh – SENP7 protease inhibitors, primary screen, biochemical, luminescence, uHTS; Sentrin-specific protease 7 (Homo sapiens), Q9BQF6; AID 434973, 2010; recombinant SENP7, Z-RLRGG-aminoluciferin luminescence, 40 min; inhibition, % at 5 µM; 330,000 compounds, 1.5% hits;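 active = inhibition above about 50% at the single test dose, limit read from the data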
AHR act – AHR activators, primary screen, cell-based, luminescence, luciferase reporter, human. AHR-responsive luciferase reporter cells. activation, % at 5 µM. 320,000 compounds, 2.5% hits. AID 2796, 2010; in the data active = activation above about 47%
SENP8 block-1 – human SENP8 protease inhibitors, primary screen, biochemical, fluorescence, Nedd8 protein substrate, uHTS; Sentrin-specific protease 8 (Homo sapiens), Q96LD8; 360,000 compounds, 0.64% hits; inhibition, % at 20 µM; AID 602440, 2012; recombinant SENP8; in the data active = inhibition mostly above about 40%, no sharp cut-off; inactive = mostly below about 27%
SENP8 block-2 – SENP8 protease inhibitors, primary screen, biochemical, luminescence | purified SENP8, Z-RLRGG-aminoluciferin cleavage | inhibition, % at 10 µM | 330,000 compounds, 1.2% hits | AID 2540, 2010; in the data active = inhibition above about 50%
AHR act confirm – AHR activators, confirmation, cell-based, luminescence, luciferase reporter, human | shares compounds with AHR act | human cells, AHR-responsive luciferase reporter | activation, % at 9 µM | 2,300 compounds, 87% hits | AID 2845, 2010; in the data active = activation above about 49%;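 note: HepG2 hepatoma cells carrying a DRE-driven firefly luciferase reporter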
PXR counter – human PXR activators, counter-screen for AHR activator project, cell-based, luciferase luminescence; activation, % at 11.6 µM; shares compounds with AHR act; AID 434939, 2010; 2,300 compounds, 88% hits; cell-based PXR reporter; in the data active = activation above about 11%;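 note: human hepatoma DPX-2 cells expressing full-length human PXR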
SENP8 confirm – SENP8 protease inhibitors, retest, confirmation, biochemical, luminescence, single concentration. AID 488912, 2010. Recombinant SENP8, Z-RLRGG-aminoluciferin luminescence, 60 min. inhibition, % at 12.5 µM. 6,200 compounds, 40% hits. shares compounds with SENP7 inh;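 active = mean inhibition across replicates above about 50%, limit read from the data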
SENP6 conf – SENP6 protease inhibitors, confirmation, biochemical, luminescence, single concentration | shares compounds with SENP7 inh | AID 488915, 2010 | 6,200 compounds, 58% hits | inhibition, % at 12.5 µM | recombinant SENP6, Z-RLRGG-aminoluciferin luminescence
SENP7 conf – SENP7 protease inhibitors, retest, confirmation, biochemical, luminescence, single concentration. AID 488917, 2010. recombinant SENP7, Z-RLRGG-aminoluciferin luminescence, 40 min. inhibition, % at 12.5 µM. shares compounds with SENP7 inh. 6,200 compounds, 69% hits
Casp3 SENP sel – caspase-3 protease inhibitors, confirmation, selectivity assay for SENP inhibitor project, biochemical, single concentration; shares compounds with SENP7 inh; 6,200 compounds, 60% hits; inhibition, % at 12.5 µM; purified caspase-3, Z-DEVD-aminoluciferin luminescence, 60 min;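 active = mean inhibition above about 50%, limit read from the data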
SENP luc ctr – counter-screen for SENP inhibitors: luminescence interference; shares compounds with SENP7 inh; Pre-incubated SENP8/Z-RLRGG-aminoluciferin, luciferase luminescence interference; inhibition, % at 12.5 µM; 6,200 compounds, 39% hits; AID 488919;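 active = mean inhibition above about 50% when retested at one dose, limit read from the data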
Each line names hits and unclear results; the compound was inactive in the other large screens (follow-up assays come after a bar, where shown). Rows were chosen to be rich in hits. Some 5% of all compounds tested hit in one or more screens of this group.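 Rule for the calls, unless noted: active = mean inhibition above about 50% in the one-dose retest (limit read from the data); inactive = the rest.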

C=CCOc1ccc(C2C(C(=O)c3ccco3)=C(O)C(=O)N2c2nnc(C)s2)cc1 (stereo unspecified)	none
O=C(Nc1ccc(F)cc1)C1CCCO1 (stereo unspecified)	none
COc1ccc(C(=O)Nc2ccc3ccccc3c2)c(OC)c1	SENP6 inh 87, SENP7 inh 91, AHR act 85, SENP8 block-2 87 | AHR act confirm 96 | PXR counter inactive | SENP8 confirm 91 | SENP6 conf 91 | SENP7 conf 98 | Casp3 SENP sel 77 | SENP luc ctr 72
COc1ccc([N+](=O)[O-])cc1NC(=O)C(C)OC(=O)Cn1[nH]c(=O)c2ccccc2c1=O (stereo unspecified)	none
Cc1sc(NC(=O)c2ccc(Cl)s2)c(C(N)=O)c1C	SENP6 inh 60, SENP7 inh 52, AHR act 98 | AHR act confirm 123 | PXR counter 24 | SENP8 confirm inactive | SENP6 conf inactive | SENP7 conf inactive | Casp3 SENP sel inactive | SENP luc ctr inactive
c1ccc(-n2nc3c(ccc4cnnc43)[nH]2)cc1	SENP6 inh 89, SENP7 inh 87, AHR act 131, SENP8 block-2 74 | AHR act confirm 149 | PXR counter 26 | SENP8 confirm 50 | SENP6 conf 83 | SENP7 conf 97 | Casp3 SENP sel 71 | SENP luc ctr inactive
Cc1ccccc1NC(=O)c1cc2ccccc2o1	SENP6 inh 85, SENP7 inh 71, AHR act 103, SENP8 block-2 67 | AHR act confirm 122 | PXR counter 14 | SENP8 confirm 71 | SENP6 conf 70 | SENP7 conf 92 | Casp3 SENP sel 85 | SENP luc ctr 79
Cc1nc(C)c(NC(=O)OC(C)C)cc1NC(=O)OC(C)C	none
COc1cc(C(=O)NC(=S)Nc2ccccc2N2CCCC2)cc(OC)c1OC	none
Brc1ccc(-c2nc(-c3ccccc3)no2)o1	SENP6 inh 90, SENP7 inh 92, AHR act 124, SENP8 block-2 85 | AHR act confirm 148 | PXR counter 19 | SENP8 confirm inactive | SENP6 conf 87 | SENP7 conf 99 | Casp3 SENP sel 70 | SENP luc ctr inactive
CN(C)S(=O)(=O)c1cccc(C(=O)N=C2N=C3C=CC(Cl)=CN3Cc3ccccc32)c1	SENP6 inh 91, SENP7 inh 89, AHR act 97, SENP8 block-2 69 | AHR act confirm 50 | PXR counter 32 | SENP8 confirm inactive | SENP6 conf inactive | SENP7 conf inactive | Casp3 SENP sel 67 | SENP luc ctr inactive

Screens (PubChem BioAssay)
